Assay [1] has as its system PRMT1 (protein arginine N-methyltransferase 1). As to the kind of experiment: small molecules binding arginine methyltransferase PRMT1 – biochemical, small-molecule microarray, 635 nm fluorescence, primary screen (AID 1088).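 Also: binding of Prmt1 protein to compounds spotted on small-molecule microarray slides.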 To be noted: higher = more signal.
Assay [2] can be described thus: growth effects on S. cerevisiae YJM789 – YJM789 clinical isolate, OD600, 24 h, basal, primary screen (AID 1089).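 Also: growth of clinical yeast isolate S. cerevisiae YJM 789 seeded 1000 cells per well; test concentration not given here.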 The note with it: higher = more signal, called active from +8 up or from −8 down.
Assay [3] is described as follows: S. pombe growth modifiers, basal conditions – strain 972, OD600, 24 h, no modulator, primary screen (AID 1090).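 Also: basal condition with compound alone and no growth modifier present; test concentration not given here.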 To be noted: S. pombe 972 growth, higher = more signal, called active from +8 up or from −8 down.
A short description of assay [4]: budding yeast growth modifiers under rapamycin – strain BY4716, OD600, 96 h, primary screen (AID 1091). Also: test concentration not given here. To be noted: S. cerevisiae BY4716 + rapamycin, higher = more signal, called active from +8 up or from −8 down.
For assay [5], the target named is Torsin-1A-interacting protein 2 (Homo sapiens) (UniProt Q8NFQ8). The assay can be described thus: small molecules binding lysate-expressed LULL1 – cell lysate, human LULL1 lysate, 635/667 nm fluorescence, primary screen (AID 1092).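 Also: probe is lysate of COS7 cells overexpressing human LULL1; score merges per-feature 667 nm fluorescence with signal-to-noise.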 To be noted: small-molecule microarray, hLULL1 lysate binding, 635 nm fluorescence; higher = more signal.
Chain of Torsin-1A-interacting protein 2 (Homo sapiens) (Q8NFQ8 whole entry, looked up): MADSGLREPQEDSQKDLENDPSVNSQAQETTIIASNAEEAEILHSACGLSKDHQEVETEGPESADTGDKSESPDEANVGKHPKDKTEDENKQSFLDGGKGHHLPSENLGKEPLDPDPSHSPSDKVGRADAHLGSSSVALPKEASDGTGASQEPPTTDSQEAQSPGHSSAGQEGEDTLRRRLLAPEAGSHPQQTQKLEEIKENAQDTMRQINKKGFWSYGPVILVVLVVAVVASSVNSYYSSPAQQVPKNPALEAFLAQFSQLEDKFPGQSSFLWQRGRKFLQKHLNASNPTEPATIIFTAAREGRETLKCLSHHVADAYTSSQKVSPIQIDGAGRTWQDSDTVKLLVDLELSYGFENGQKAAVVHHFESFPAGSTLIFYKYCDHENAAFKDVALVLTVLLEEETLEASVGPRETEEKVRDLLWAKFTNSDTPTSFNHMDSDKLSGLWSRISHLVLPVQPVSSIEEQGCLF
Assay [6] can be described thus: optical density change of DRC41 E. coli – strain DRC41, OD650, 24 h, E. coli filamentation project, primary screen (AID 1093).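 Also: MC1000 strain lacking acrAB efflux and sulA so SOS filamentation is blocked; test concentration not given here.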 To be noted: E. coli DRC41 growth, higher = more signal, called active from +8 up or from −8 down.
Assay [7] can be described thus: probe aLefty2 binding to arrayed compounds – biochemical, biotinylated probe, 635/667 nm fluorescence, primary screen (AID 1094).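 Also: score merges spot fluorescence near 667 nm with spot signal-to-noise ratio.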 The note with it: small-molecule microarray, higher = more signal.
Assay [8] relates to Noggin (protein binding on small-molecule microarray). The assay can be described thus: small molecules binding Noggin protein – biochemical, 635/667 nm fluorescence, primary screen (AID 1095).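 Also: score merges 667 nm feature fluorescence with signal to noise over triplicate slides.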 To be noted: 635 nm fluorescence, higher = more signal.
Assay [9] concerns the target Neurogenic locus notch homolog protein 3 (Homo sapiens) (UniProt Q9UM47). The assay can be described thus: small molecules binding NOTCH3 protein – biochemical, 635/667 nm fluorescence, primary screen (AID 1096). The note with it: small-molecule microarray, 635 nm fluorescence, higher = more signal.
A short description of assay [10]: probe aEGFR binding to arrayed compounds – biochemical, biotinylated probe, 635/667 nm fluorescence, primary screen (AID 1097).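 Also: probe is a biotinylated anti-EGFR antibody binding compounds printed on slides; score combines fluorescence near 667 nm and signal to noise of each spot.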 The note with it: small-molecule microarray, higher = more signal.
The test system of assay [11] is Plasmodium falciparum Sir2 (PF13_0152, Sir2A). The assay can be described thus: Plasmodium falciparum Sir2A binding compounds – biochemical, small-molecule microarray, 635 nm fluorescence, primary screen (AID 1098).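 Also: score merges spot fluorescence intensity with its signal-to-noise ratio.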 To be noted: fluorescence 635 nm, higher = more signal.
Assay [12] in a line: probe aDKK1 binding to arrayed compounds – biochemical, biotinylated probe, 635/667 nm fluorescence, primary screen (AID 1099).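 Also: score merges 667nm spot fluorescence with signal to noise across triplicate slides; reference of the scale not given here.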 To be noted: small-molecule microarray, higher = more signal.
A short description of assay [13]: probe aCHRDL2 binding to arrayed compounds – biochemical, biotinylated probe, 635/667 nm fluorescence, primary screen (AID 1100). The note with it: small-molecule microarray, higher = more signal.
A short description of assay [14]: change in splice reporter luminescence, either direction, cell-based, HEK293, spliceosome inhibition project, primary screen (AID 1101).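 Also: HEK293 cells carrying a splicing-competent luciferase reporter gene; test concentration not given here.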 The note with it: HEK293 splicing luciferase reporter, 24 h, higher = more signal, called active from +8 up or from −8 down. (Reporter assays use an easily measured gene product as a stand-in for the process of interest.)
Assay [15] concerns the target Fibroblast growth factor 10 (Homo sapiens) (UniProt O15520). As to the kind of experiment: compounds binding fibroblast growth factor 10 – biochemical, small-molecule microarray, 635 nm fluorescence, primary screen (AID 1102). The note with it: FGF10 binding, fluorescence 635 nm, higher = more signal.
Assay [16] deals with glycogen synthase kinase-3 (GSK3A per assay name; protocol says GSK3B). The assay can be described thus: compounds binding glycogen synthase kinase-3 – biochemical, small-molecule microarray, 635 nm fluorescence, GSK3A, primary screen (AID 1103). Also: the record names both GSK3A and GSK3B. To be noted: fluorescence 635 nm, higher = more signal.
The target in assay [17] is Epidermal growth factor receptor (Homo sapiens) (UniProt P00533). As to the kind of experiment: compounds binding epidermal growth factor receptor – biochemical, small-molecule microarray, 635 nm fluorescence, primary screen (AID 1104).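 Also: score merges 667 nm emission intensity with spot signal to noise over triplicate slides.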 To be noted: EGFR binding, higher = more signal.
Chain of Epidermal growth factor receptor (Homo sapiens) (P00533 whole entry, looked up): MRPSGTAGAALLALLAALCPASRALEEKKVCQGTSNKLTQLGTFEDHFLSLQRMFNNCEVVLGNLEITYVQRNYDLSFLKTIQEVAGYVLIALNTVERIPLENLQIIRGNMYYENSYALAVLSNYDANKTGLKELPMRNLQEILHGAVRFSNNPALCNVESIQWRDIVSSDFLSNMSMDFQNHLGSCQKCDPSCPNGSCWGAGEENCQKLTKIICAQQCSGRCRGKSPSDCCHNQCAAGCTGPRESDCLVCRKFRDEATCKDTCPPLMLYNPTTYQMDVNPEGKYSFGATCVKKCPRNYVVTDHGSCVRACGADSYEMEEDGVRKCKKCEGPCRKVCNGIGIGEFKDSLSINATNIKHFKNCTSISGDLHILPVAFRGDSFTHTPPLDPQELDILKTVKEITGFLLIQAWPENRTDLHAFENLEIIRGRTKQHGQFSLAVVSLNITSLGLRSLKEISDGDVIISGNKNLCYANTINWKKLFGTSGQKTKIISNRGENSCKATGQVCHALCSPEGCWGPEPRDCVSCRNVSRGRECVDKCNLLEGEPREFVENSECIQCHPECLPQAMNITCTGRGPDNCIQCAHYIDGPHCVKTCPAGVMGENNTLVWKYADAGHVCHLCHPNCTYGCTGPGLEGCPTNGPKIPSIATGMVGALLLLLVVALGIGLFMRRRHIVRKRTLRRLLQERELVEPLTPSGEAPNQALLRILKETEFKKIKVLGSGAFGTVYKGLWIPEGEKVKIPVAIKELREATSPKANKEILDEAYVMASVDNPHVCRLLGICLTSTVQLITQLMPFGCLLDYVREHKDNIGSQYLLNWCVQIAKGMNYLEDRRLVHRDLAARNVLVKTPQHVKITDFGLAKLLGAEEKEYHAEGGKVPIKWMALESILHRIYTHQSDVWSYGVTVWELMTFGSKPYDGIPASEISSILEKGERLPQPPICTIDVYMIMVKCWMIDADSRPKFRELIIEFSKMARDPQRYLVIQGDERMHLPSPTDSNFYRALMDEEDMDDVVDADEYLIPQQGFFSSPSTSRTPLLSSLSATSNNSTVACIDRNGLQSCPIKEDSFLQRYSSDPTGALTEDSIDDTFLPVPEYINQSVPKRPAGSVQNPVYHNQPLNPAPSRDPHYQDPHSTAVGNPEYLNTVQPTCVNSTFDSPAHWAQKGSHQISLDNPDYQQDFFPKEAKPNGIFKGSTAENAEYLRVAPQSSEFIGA
Assay [18] has as its target Follistatin-related protein 3 (Homo sapiens) (UniProt O95633). The assay can be described thus: compounds binding follistatin-related protein 3 – biochemical, small-molecule microarray, 635 nm fluorescence, primary screen (AID 1105).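 Also: score merges emission near 667 nm and signal to noise per printed spot across three slides.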 The note with it: FSTL3 binding, higher = more signal.
In assay [19] the target is Dickkopf-related protein 1 (Homo sapiens) (UniProt O94907). The assay can be described thus: small molecules binding DKK1 protein – biochemical, small-molecule microarray, 635 nm fluorescence scan, primary screen (AID 1106).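 Also: score merges emission near 667 nm with signal to noise over three replicate slides.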 The note with it: higher = more signal.
Chain of Dickkopf-related protein 1 (Homo sapiens) (O94907 whole entry, looked up): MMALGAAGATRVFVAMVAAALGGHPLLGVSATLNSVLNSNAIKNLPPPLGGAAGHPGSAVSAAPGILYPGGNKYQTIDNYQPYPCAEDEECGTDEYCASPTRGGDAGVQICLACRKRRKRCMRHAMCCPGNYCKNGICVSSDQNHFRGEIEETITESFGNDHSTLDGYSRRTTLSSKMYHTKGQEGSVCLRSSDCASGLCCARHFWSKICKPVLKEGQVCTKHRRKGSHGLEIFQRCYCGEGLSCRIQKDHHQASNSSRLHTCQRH
The test system of assay [20] is Inhibin beta A chain (activin A). As to the kind of experiment: small molecules binding activin A – biochemical, small-molecule microarray, 635 nm fluorescence scan, primary screen (AID 1107).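 Also: mouse activin A protein probed at 4.33 µg/mL on printed slides; score merges bound-protein fluorescence near 667 nm with spot signal-to-noise.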 The note with it: INHBA, higher = more signal.

Here are results for 9 compounds from PubChem BioAssay.

The source made the active and inactive calls.

Chain of Follistatin-related protein 3 (Homo sapiens) (O95633 whole entry, looked up): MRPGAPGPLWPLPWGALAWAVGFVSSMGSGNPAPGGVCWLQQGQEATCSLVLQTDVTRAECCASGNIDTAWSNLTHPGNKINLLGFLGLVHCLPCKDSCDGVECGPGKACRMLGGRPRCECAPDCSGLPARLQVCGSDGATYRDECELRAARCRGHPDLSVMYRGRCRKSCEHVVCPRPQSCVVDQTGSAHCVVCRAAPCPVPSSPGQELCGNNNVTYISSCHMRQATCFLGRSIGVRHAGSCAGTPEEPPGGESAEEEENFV
Chain of Neurogenic locus notch homolog protein 3 (Homo sapiens) (Q9UM47 whole entry, looked up): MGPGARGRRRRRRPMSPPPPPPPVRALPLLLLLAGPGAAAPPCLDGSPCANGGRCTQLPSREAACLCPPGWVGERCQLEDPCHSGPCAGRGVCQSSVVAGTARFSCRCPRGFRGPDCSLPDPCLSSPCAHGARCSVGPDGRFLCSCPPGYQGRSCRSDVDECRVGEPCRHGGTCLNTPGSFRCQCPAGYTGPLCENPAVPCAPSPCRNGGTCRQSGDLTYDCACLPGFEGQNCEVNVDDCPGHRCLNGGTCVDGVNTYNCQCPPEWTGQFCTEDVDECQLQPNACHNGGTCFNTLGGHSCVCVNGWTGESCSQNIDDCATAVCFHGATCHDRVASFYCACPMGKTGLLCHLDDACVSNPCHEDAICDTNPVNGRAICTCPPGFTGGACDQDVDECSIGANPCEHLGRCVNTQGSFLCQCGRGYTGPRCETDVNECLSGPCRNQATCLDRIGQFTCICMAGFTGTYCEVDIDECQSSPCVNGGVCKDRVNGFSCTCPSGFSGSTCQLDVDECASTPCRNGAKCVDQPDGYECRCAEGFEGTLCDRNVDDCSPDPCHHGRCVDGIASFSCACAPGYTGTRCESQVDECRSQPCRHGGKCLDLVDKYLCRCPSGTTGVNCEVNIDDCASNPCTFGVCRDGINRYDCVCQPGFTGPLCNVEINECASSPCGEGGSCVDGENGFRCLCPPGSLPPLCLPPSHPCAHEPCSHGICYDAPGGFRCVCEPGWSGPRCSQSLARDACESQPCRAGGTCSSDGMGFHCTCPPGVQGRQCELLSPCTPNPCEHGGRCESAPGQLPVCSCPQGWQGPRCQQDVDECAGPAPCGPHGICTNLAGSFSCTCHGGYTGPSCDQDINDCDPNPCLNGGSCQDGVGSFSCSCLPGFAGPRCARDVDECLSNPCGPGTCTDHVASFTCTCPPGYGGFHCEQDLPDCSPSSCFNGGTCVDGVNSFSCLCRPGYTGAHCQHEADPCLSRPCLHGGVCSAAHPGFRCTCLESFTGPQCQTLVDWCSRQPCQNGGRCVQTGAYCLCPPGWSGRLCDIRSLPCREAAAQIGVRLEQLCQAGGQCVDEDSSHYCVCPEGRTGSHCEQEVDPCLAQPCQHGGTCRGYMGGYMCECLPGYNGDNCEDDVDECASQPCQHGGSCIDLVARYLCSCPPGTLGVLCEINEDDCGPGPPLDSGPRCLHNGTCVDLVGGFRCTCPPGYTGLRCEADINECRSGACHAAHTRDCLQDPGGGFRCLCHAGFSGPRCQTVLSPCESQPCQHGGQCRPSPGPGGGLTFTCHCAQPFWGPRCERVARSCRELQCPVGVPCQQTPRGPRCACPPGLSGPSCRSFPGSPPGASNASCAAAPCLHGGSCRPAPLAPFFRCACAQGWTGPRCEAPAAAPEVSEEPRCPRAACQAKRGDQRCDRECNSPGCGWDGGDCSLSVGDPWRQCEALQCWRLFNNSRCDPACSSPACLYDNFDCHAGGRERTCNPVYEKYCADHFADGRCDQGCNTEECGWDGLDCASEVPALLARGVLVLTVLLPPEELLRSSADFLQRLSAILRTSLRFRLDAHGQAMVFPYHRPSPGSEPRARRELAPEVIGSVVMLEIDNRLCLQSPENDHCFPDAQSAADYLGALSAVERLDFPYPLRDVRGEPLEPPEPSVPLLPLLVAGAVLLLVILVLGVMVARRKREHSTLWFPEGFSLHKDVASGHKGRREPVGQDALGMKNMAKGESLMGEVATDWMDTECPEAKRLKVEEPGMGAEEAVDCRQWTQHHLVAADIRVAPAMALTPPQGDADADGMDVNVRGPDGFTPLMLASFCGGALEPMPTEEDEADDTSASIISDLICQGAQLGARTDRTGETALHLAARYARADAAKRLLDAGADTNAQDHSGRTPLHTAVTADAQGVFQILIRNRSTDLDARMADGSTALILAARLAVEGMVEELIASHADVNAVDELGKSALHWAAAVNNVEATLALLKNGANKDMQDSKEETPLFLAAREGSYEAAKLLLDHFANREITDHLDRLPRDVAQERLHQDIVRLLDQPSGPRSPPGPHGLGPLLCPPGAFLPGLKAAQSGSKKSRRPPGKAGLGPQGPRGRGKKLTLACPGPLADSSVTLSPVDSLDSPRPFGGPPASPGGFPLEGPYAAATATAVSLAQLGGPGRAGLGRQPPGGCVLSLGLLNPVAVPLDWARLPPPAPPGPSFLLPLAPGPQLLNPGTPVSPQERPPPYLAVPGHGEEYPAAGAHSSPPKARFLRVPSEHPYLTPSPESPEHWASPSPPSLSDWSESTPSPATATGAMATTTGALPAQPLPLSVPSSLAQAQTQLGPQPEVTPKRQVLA
Chain of Fibroblast growth factor 10 (Homo sapiens) (O15520 whole entry, looked up): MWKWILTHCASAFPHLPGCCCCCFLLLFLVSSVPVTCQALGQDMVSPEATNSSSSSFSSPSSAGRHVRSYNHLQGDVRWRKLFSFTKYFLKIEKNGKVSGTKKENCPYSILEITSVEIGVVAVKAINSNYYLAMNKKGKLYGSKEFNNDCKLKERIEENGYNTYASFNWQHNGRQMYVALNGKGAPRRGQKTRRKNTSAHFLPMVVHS

Regarding `CC(=O)OC[C@H]1O[C@H](CC=NO[C@@H](C)c2cn([C@H](CO)Cc3ccccc3)nn2)C=C[C@@H]1OC(C)=O`, the composite z-score was 1.56 in assay [1]; 0.96 in [5]; -0.0137 in assay [7]; 0.336 in assay [8]; 0.55 in assay [9]; 0.0035 in assay [10]. Moreover, the composite z-score was 0.775 in assay [11]; 0.101 in assay [12]; -0.624 in assay [13]; 1.07 in [15]; 0.517 in assay [16]; 0.387 in assay [17]. For the same compound, the composite z-score is 1.06 in [18], 1.05 in assay [19] and -0.383 in assay [20]. The z-score is -0.283 (inactive) in assay [2]; -0.359 (inactive) in assay [3]; -0.346 (inactive) in assay [4]; -0.477 (inactive) in assay [6]; -1.54 (inactive) in assay [14].
Turning to `CO[C@@H]1COC(=O)[C@@H]2CCCN2C(=O)[C@@H](C)COC(=O)CCC[C@H]1C`, the composite z-score in [1] was 1.55; in assay [5], 0.871; in [7] it was -0.176; in assay [8] it was 0.456; in assay [9], 0.525; in assay [10], 0.158. Further, the composite z-score in assay [11] is 0.877; in assay [12], -0.331; in assay [13] it was -0.624; in assay [15], 0.981; in assay [16] it was 0.561; in [17], 0.38. Besides, the composite z-score in assay [18] is 0.621; in [19], 0.661; in assay [20] it was -0.751. Also, the z-score in assay [2] is -1.86 (inactive); in assay [3], -0.875 (inactive); in [4] it was -0.815 (inactive); in [6] it was -0.76 (inactive); in assay [14] it was -1.27 (inactive).
On to `COC(=O)[C@H](C)NC(=O)CCC1CC(OC(=O)NCc2cccc3ccccc23)CC2(CCCC(COC(=O)NCCc3ccccc3OC)O2)O1` (stereo not given in full), for which the composite z-score in assay [1] was 1.37; in assay [5], 2.38; in [7], -0.0179; in [8] it was 1.14; in [9] it was 0.817; in assay [10], 0.0066. In addition, the composite z-score in [11] was 0.906; in [12], -0.0471; in [13], -0.433; in assay [15] it was 1.23; in assay [16], 1.12; in assay [17] it was 0.454. Moreover, the composite z-score in assay [18] was 1.25; in [19], 0.686; in assay [20], -0.267. Further, the z-score in [2] is 0.502 (inactive); in assay [3], 1.02 (inactive); in assay [4] it was 2.03 (inactive); in assay [6], 0.476 (inactive); in assay [14], -0.105 (inactive).
Consider `COc1ccc(COC(=O)NN=C2C[C@@H](O)[C@@H](O)[C@@H]3[C@@H]4C(=O)N(c5cccc(Oc6ccccc6)c5)C(=O)[C@@H]4CC[C@H]23)cc1`, for which the composite z-score in assay [1] was -0.412; in assay [5], 0.717; in assay [7], 0.297; in assay [8] it was -0.476; in assay [9] it was 0.148; in assay [10] it was -0.109. Moreover, the composite z-score in assay [11] was 0.328; in assay [12], 0.543; in assay [13], 1.2; in assay [15] it was -0.0908; in assay [16] it was -0.944; in assay [17] it was -0.479. For the same compound, the composite z-score is -0.226 in assay [18], -0.767 in assay [19] and 0.212 in [20]. Further, the z-score in assay [2] was 0.135 (inactive); in assay [3], -0.655 (inactive); in assay [4] it was -0.693 (inactive); in assay [6], 1.02 (inactive); in assay [14] it was -1.27 (inactive).
On to `CCOC(=O)CCN1C(=O)[C@H]2[C@H]3[C@H](O)[C@H](O)CC(=NOCC(C)C)[C@@H]3CC[C@H]2C1=O`, for which the composite z-score in assay [1] was 0.868; in assay [5], -0.953; in [7] it was -0.0956; in [8], 1.39; in assay [9], -0.321; in [10], 0.163. Further, the composite z-score in assay [11] was 0.816; in assay [12] it was -0.823; in [13], -1.74; in assay [15], -0.0809; in [16] it was 1.06; in assay [17] it was 0.406. Moreover, the composite z-score was determined as 1.04 in assay [18], 1.78 in assay [19] and 1.28 in assay [20]. Besides, the z-score in [2] is -0.535 (inactive); in assay [3], -0.219 (inactive); in [4] it was -0.629 (inactive); in assay [6], -0.127 (inactive); in assay [14], 0.66 (inactive).
Consider `CC#CCOCCC=C1c2ccccc2[C@@H](OC)[C@@H]1C`, for which the composite z-score in assay [1] was 0.513; in assay [5], 0.127; in [7], -0.0266; in assay [8], 0.697; in assay [9], 0.153; in assay [10] it was 0.0579. Besides, the composite z-score in assay [11] was 0.183; in assay [12], -0.168; in assay [13], -0.42; in assay [15], 0.593; in [16], -0.406; in [17], 0.0594. Moreover, the composite z-score in assay [18] was 0.449; in assay [19] it was 0.487; in assay [20] it was -2.36. The z-score was -0.0953 (inactive) in [2]; -2.52 (inactive) in assay [3]; -0.933 (inactive) in [4]; 0.596 (inactive) in assay [6]; 0.478 (inactive) in [14].
As to `CCOC(=O)[C@H](Cc1ccccc1)NC(=O)CCC1CC(OC(=O)NCc2ccc3c(c2)OCO3)CC2(CCCC(COC(=O)NCCOc3ccccc3)O2)O1` (stereo not given in full), the composite z-score in assay [1] is 1.48; in assay [5] it was 1.31; in assay [7], -0.0446; in assay [8], 0.484; in [9], 1.12; in assay [10], 0.0436. Besides, the composite z-score was 0.653 in assay [11]; -0.388 in [12]; -0.704 in assay [13]; 0.881 in assay [15]; 1.1 in [16]; 0.628 in assay [17]. The composite z-score in assay [18] is 1.31; in [19], 1.16; in assay [20], -0.0859. Besides, the z-score in [2] was 0.0339 (inactive); in [3], 0.486 (inactive); in [4], 0.576 (inactive); in assay [6], 0.196 (inactive); in assay [14], -1.13 (inactive).
In the case of `CC(C)=NO[C@H](C)c1cn([C@@H]2COC[C@H]2O)nn1`, the composite z-score is 0.629 in assay [1]; 0.242 in assay [5]; -0.0936 in assay [7]; 0.683 in [8]; 0.562 in assay [9]; 0.0102 in assay [10]. The composite z-score in [11] was 0.52; in [12], -0.0146; in assay [13], -0.607; in assay [15], 0.728; in assay [16], 0.788; in assay [17] it was 0.539. For the same compound, the composite z-score in assay [18] is 0.67; in assay [19] it was 0.669; in assay [20], -0.0201. Also, the z-score in [2] is -0.173 (inactive); in [3], -1.02 (inactive); in assay [4], 0.127 (inactive); in assay [6], 0.132 (inactive); in assay [14] it was -0.413 (inactive).
In the case of `CO[C@@H]1COC(=O)[C@H](COCc2ccccc2)NC(=O)CC=C[C@@H](C)[C@H](OC)COC(=O)[C@@H](C)NC(=O)CC=C[C@H]1C`, the composite z-score in assay [1] is 1.39; in assay [5], -1.07; in assay [7], -0.147; in [8], 1.16; in [9], -0.0488; in [10] it was -0.166. Also, the composite z-score is 1.57 in assay [11]; -0.556 in assay [12]; -0.97 in assay [13]; 0.0278 in assay [15]; -0.314 in assay [16]; 0.378 in [17]. The composite z-score turned out to be 0.754 in assay [18], 1.16 in assay [19] and 1.84 in assay [20]. For the same compound, the z-score in assay [2] was 0.203 (inactive); in [3], -0.536 (inactive); in assay [4], 0.55 (inactive); in assay [6], 1.52 (inactive); in assay [14], 0.0772 (inactive).
